The values below come from the supplement of paper PMC11006884.

Targets with a hit are over-represented here; the source holds about 6,500 in all. About 2% of all pairs of compound and target were hits.

Chain of UniProt Q15181 (Q15181 whole entry, looked up): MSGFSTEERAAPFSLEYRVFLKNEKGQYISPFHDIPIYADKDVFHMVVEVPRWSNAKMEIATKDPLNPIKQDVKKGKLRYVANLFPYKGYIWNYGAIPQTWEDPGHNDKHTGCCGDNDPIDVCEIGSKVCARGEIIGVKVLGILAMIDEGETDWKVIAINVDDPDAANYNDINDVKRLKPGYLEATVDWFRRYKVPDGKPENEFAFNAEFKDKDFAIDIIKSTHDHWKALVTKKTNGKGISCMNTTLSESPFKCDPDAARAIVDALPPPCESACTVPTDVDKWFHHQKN
Chain of UniProt Q15058 (Q15058 whole entry, looked up): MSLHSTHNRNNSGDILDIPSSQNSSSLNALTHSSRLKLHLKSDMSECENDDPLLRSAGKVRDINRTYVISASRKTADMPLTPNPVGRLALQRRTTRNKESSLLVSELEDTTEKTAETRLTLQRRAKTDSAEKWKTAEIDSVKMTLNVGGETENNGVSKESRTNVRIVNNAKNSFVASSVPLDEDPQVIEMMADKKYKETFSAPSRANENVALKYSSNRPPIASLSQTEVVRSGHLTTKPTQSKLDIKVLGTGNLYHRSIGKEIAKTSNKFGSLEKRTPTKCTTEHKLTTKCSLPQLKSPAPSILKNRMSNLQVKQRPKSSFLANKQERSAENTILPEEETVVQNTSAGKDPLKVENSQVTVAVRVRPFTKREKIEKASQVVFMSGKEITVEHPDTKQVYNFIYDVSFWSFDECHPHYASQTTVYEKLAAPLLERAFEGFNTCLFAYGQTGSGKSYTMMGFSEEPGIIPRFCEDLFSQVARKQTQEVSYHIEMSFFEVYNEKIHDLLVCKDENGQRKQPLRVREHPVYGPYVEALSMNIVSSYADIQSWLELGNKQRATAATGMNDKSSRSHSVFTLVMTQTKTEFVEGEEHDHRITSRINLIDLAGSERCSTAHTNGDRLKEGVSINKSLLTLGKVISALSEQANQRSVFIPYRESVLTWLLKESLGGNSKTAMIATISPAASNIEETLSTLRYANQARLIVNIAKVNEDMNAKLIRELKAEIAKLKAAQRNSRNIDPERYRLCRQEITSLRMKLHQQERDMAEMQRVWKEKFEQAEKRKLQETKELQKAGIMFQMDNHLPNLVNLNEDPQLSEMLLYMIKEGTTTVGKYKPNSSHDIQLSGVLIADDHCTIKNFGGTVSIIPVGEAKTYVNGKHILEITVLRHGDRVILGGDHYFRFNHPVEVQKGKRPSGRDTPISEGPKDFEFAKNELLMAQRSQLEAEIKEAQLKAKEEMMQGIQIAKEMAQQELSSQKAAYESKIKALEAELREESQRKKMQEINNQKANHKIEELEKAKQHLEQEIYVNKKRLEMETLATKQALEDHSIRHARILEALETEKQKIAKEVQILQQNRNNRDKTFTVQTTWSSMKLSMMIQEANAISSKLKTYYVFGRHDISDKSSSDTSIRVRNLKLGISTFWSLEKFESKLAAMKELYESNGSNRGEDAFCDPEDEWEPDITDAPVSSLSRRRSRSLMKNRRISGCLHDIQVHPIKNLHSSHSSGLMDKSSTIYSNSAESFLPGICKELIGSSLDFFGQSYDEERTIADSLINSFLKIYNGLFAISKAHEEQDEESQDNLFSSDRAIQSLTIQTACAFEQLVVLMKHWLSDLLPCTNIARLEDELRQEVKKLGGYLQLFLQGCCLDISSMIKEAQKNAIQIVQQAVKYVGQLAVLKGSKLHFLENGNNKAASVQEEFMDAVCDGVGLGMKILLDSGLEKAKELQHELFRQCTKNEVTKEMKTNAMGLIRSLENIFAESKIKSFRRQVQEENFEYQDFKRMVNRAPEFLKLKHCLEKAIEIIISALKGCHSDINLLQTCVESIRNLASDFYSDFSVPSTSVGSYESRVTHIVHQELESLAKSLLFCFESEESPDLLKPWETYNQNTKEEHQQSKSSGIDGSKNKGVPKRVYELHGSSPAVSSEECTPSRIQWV
Chain of UniProt Q15437 (Q15437 whole entry, looked up): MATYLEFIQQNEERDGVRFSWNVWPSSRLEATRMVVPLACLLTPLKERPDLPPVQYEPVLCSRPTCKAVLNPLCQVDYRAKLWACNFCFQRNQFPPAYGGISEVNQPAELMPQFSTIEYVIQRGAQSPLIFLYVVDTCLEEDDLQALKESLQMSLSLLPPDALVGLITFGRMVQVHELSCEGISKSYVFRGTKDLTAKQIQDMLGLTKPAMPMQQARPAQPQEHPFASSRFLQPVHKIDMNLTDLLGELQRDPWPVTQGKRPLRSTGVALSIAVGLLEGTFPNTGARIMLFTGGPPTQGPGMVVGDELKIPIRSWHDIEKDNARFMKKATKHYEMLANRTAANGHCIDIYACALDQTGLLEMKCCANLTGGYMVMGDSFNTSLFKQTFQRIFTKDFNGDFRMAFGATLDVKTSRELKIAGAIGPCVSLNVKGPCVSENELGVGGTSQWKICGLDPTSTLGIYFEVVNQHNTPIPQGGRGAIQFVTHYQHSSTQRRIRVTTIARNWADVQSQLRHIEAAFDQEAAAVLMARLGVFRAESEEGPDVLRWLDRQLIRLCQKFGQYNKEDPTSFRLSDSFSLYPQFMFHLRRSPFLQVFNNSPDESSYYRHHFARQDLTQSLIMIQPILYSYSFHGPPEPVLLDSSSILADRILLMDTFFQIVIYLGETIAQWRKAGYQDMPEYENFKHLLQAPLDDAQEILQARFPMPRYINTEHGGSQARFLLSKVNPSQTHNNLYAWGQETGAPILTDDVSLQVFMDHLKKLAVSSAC
Chain of UniProt Q5JTD0 (Q5JTD0 whole entry, looked up): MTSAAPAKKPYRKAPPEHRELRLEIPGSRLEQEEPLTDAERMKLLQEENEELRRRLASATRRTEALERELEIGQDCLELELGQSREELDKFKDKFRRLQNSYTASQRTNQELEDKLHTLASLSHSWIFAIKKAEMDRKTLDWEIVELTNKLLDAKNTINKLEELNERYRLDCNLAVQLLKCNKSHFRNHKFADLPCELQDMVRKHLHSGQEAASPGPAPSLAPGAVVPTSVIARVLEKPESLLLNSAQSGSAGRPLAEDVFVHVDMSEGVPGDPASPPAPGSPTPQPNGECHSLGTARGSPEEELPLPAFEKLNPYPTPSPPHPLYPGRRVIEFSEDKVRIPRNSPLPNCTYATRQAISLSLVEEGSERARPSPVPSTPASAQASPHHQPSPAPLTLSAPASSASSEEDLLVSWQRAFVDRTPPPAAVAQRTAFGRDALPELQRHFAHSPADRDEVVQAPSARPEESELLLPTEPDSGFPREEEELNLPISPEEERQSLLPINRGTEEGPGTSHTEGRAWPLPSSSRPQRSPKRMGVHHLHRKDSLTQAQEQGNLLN
Chain of UniProt Q13330 (Q13330 whole entry, looked up): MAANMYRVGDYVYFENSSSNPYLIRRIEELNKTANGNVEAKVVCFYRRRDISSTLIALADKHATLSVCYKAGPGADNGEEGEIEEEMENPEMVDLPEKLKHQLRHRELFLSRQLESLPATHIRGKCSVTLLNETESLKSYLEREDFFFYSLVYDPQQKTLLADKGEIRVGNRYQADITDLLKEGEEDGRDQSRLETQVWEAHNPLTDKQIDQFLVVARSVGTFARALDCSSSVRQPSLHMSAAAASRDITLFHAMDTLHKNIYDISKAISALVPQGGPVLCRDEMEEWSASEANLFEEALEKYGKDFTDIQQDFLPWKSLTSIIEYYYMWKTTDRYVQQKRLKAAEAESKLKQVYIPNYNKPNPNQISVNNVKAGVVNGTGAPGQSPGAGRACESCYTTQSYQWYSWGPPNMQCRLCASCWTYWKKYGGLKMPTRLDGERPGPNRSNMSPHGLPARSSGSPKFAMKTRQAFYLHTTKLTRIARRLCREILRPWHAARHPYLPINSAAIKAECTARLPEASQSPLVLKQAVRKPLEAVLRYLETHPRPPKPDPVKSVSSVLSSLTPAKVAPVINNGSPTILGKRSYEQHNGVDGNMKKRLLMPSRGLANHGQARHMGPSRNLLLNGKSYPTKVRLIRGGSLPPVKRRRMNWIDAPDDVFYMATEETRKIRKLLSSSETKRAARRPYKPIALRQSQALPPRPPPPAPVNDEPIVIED
Chain of UniProt Q2TAA2 (Q2TAA2 whole entry, looked up): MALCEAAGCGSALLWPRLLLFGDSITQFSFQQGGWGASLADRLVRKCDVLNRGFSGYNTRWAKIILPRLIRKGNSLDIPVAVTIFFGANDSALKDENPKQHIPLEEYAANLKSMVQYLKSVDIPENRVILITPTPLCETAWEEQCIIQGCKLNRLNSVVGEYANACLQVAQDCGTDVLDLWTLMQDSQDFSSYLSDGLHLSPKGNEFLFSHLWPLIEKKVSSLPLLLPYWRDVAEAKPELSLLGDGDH
Chain of UniProt Q14566 (Q14566 whole entry, looked up): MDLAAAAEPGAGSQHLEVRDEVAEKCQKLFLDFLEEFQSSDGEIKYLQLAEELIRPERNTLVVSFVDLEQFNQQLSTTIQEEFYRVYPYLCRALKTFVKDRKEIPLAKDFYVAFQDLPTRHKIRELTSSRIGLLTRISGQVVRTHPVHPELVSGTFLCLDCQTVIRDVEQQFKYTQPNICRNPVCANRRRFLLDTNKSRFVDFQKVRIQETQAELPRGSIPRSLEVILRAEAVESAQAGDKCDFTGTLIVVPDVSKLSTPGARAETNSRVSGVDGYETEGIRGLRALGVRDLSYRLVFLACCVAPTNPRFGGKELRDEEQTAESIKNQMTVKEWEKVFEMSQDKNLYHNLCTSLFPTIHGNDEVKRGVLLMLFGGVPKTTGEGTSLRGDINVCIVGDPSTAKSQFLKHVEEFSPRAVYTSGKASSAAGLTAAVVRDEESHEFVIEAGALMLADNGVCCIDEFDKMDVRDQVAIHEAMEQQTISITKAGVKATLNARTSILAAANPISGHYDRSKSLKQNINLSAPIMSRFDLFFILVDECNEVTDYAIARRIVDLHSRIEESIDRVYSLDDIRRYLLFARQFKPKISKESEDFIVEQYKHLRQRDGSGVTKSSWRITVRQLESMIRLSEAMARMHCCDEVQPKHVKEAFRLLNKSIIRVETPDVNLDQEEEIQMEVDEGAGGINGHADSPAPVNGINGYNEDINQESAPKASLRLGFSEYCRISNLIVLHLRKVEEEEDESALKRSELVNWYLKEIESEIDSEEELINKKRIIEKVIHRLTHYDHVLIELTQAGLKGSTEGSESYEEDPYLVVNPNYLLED

Compound in this assay: COC(=O)C#Cc1ccccc1 [methyl 3-phenylpropiolate]
Put plainly: log2 ratio of iodoacetamide-alkyne labeling of the cysteine site, DMSO over compound (competition); higher = stronger covalent engagement of the cysteine by the compound, active = 1 or more. To be noted: 500 µM; treatment time 1 h; system: HEK293T cell lysate. The gist of the method: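 Three replicates, each with duplicate channels, were prepared from HEK293T lysate (2 mg/mL) treated with vehicle or electrophile at 500 µM for 1 h at ambient temperature. Iodoacetamide alkyne was then applied for 1 h, and samples were clicked to sCIP-TMT reagents, pooled, trypsin-digested overnight at 37 °C, enriched on streptavidin, acid-eluted and analysed on Orbitrap Eclipse LC-MS/MS with FAIMS, with FragPipe quantification. The log2 competition ratio per cysteine is the mean control-channel divided by the mean compound-channel reporter intensity. Cysteines quantified in only one replicate were left out.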
In the case of LGALS3BP C496 (UniProt Q08380), the “log2 ratio of iodoacetamide-alkyne labeling” value (“log2 ratio” below) is 1.72 (active).

On to GABPA C338 (UniProt Q06546), for which the “log2 ratio” value is 0.308 (inactive).

Take BLM C685 (UniProt P54132): the “log2 ratio” value was 0.197 (inactive).

On to HNRNPUL2 C308 (UniProt Q1KMD3), for which the “log2 ratio” value was 0.826 (inactive).

In the case of SEC23B C767 (UniProt Q15437), the “log2 ratio” value was 0.00601 (inactive).

Regarding OGDH C802 (UniProt Q02218), the “log2 ratio” value was -0.0839 (inactive).

Turning to UniProt Q00341_C948, the “log2 ratio” value is 0.167 (inactive).

As for NUMA1 C375 (UniProt Q14980), the “log2 ratio” value was -0.109 (inactive).

For MTA1 C229 (UniProt Q13330), the “log2 ratio” value was 0.124 (inactive).

With KIF14 C442 (UniProt Q15058), the “log2 ratio” value is 0.0677 (inactive).

On to UniProt P62854_C77, for which the “log2 ratio” value was 0.434 (inactive).

As to UniProt P55769_C30, the “log2 ratio” value was -0.0266 (inactive).

For USP10 C254 (UniProt Q14694), the “log2 ratio” value was 0.49 (inactive).

On to P86790_C358 (UniProt P86791+P86790), for which the “log2 ratio” value was 0.213 (inactive).

With SEC23A C432 (UniProt Q15436), the “log2 ratio” value is 0.163 (inactive).

As to UniProt Q12905_C271, the “log2 ratio” value is 0.137 (inactive).

With TJAP1 C172 (UniProt Q5JTD0), the “log2 ratio” value is 0.251 (inactive).

As for ZNF638 C1930 (UniProt Q14966), the “log2 ratio” value is -0.212 (inactive).

Take UniProt P55196_C942: the “log2 ratio” value is 1.05 (active).

As for UniProt P61978_C184, the “log2 ratio” value is 0.0026 (inactive).

AKAP12 C1407 (UniProt Q02952): the “log2 ratio” value was 1.16 (active).

UniProt Q5H9L4_C158: the “log2 ratio” value was 1.09 (active).

For the target NUP98 C1027 (UniProt P52948), the “log2 ratio” value is 0.378 (inactive).

As for MCM6 C242 (UniProt Q14566), the “log2 ratio” value was 0.192 (inactive).

Turning to UniProt Q15042_C873, the “log2 ratio” value is 0.165 (inactive).

In the case of UniProt Q15042_C335, the “log2 ratio” value was 0.153 (inactive).

Regarding IAH1 C4 (UniProt Q2TAA2), the “log2 ratio” value was 2.43 (active).

For the target UniProt P62834_C141, the “log2 ratio” value was 0.00921 (inactive).

As to UniProt Q16512_C602, the “log2 ratio” value is 0.0536 (inactive).

On to CDK5 C157 (UniProt Q00535), for which the “log2 ratio” value is 0.141 (inactive).

Consider SART3 C472 (UniProt Q15020), for which the “log2 ratio” value is 0.326 (inactive).

On to TRIM28 C717 (UniProt Q13263), for which the “log2 ratio” value is -0.00982 (inactive).

On to BPTF C1357 (UniProt Q12830), for which the “log2 ratio” value is 0.53 (inactive).

For the target SPTAN1 C1930 (UniProt Q13813), the “log2 ratio” value is 0.167 (inactive).

Regarding UniProt P78527_C3281, the “log2 ratio” value is 0.287 (inactive).

As for PPA1 C270 (UniProt Q15181), the “log2 ratio” value was 0.153 (inactive).
